Data published in PubChem BioAssay.
The source made the active and inactive calls.

Tests used:
Albumin (Bos taurus) = Albumin (Bos taurus) (UniProt P02769); assay: bovine serum albumin binders on microarray, profiling panel, artefact control for SMM control protein annotation, biochemical, small-molecule microarray, Alexa647 label, 635/667 nm fluorescence (AID 1118); conditions: BSA-A647 binding, fluorescence 635 nm, higher = more signal;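 note: score merges 667 nm emission intensity and signal-to-noise per printed compound spot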
[1] = small-molecule microarray binders of probe aXIP, primary screen, biochemical, NeuroSMM set, 635/667 nm fluorescence (AID 1119); conditions: higher = more signal, called active from +8 up or from −8 down;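 note: probe is the protein aXip251-270 applied at 1 µg/mL to compound-printed slides; binding of probe to printed compounds measured as 667 nm fluorescence plus signal to noise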
[2] = small-molecule binders of probe aNOTCH3, primary screen, biochemical, small-molecule microarray, 635/667 nm fluorescence (AID 1120); conditions: higher = more signal;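 note: probe is a biotin-tagged antibody raised against NOTCH3 rather than NOTCH3 protein; score merges spot fluorescence near 667 nm with spot signal to noise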
[3] = small-molecule binders of probe aNOTCH2, primary screen, biochemical, small-molecule microarray, 635/667 nm fluorescence (AID 1121); conditions: higher = more signal;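 note: score merges feature fluorescence read at 667 nm with its signal to noise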
[4] = target: Carbonic anhydrase 2 (Homo sapiens) (UniProt P00918); assay: CAII small-molecule binders, profiling panel, biochemical, small-molecule microarray, Alexa647-labelled CAII (AID 1122); conditions: CAII-A647 binding fluorescence, higher = more signal
[5] = COS7 lysate on small-molecule microarray, probe aHis, 635 nm (AID 1123); conditions: COS7 cell lysate, fluorescence, higher = more signal;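 note: z-score combines 667nm fluorescence intensity with signal-to-noise per printed compound spot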
[6] = compound binding in COS7 lysate, probe aLAP1, primary screen, cell lysate, small-molecule microarray (AID 1124); conditions: probe aLAP1, fluorescence, higher = more signal;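 note: lysate comes from COS7 cells expressing LAP1 and is applied at 0.3 µg/mL; score merges spot fluorescence near 667 nm with signal-to-noise over triplicate slides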
Sam68 (KHDRBS1) = assay: Sam68 small-molecule binders, primary screen, biochemical, small-molecule microarray, 635 nm fluorescence (AID 1125); conditions: small-molecule microarray binding, higher = more signal;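 note: score merges 667 nm channel intensity with signal to noise over triplicate slides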
[7] = test system: Chordin-like protein 2 (CHRDL2); assay: CHRDL2 small-molecule binders, primary screen, biochemical, small-molecule microarray, 635 nm fluorescence (AID 1126); conditions: small-molecule microarray binding, fluorescence 635 nm; higher = more signal;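 note: printed compound slides probed with Chrdl2 protein at 4 µg/mL for 1 h at 4 C; score merges 667 nm emission intensity with signal to noise over three replicate slides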
[8] = target: Concanavalin-A (Canavalia ensiformis) (UniProt P02866); assay: ConA small-molecule binders, primary screen, artefact control for SMM control protein annotation, biochemical, small-molecule microarray, Alexa647 label, 635 nm (AID 1127); conditions: ConA-A647 binding fluorescence, higher = more signal;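 note: z combines 667 nm emission intensity with signal-to-noise across three replicate slides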
[9] = anti-His antibody binders, primary screen, artefact control for SMM control protein annotation, biochemical, small-molecule microarray, 635 nm fluorescence (AID 1128); conditions: anti-His Alexa647 antibody binding, higher = more signal;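 note: score merges feature fluorescence with signal-to-noise for each printed compound spot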
[10] = test system: Human papillomavirus type 1a E7 protein (residues 1-88); assay: HPV1a E7 small-molecule binders, primary screen, biochemical, small-molecule microarray, residues 1-88, 635 nm (AID 1129); conditions: small-molecule microarray binding, fluorescence 635 nm; higher = more signal
[11] = target: Focal adhesion kinase 1 (Homo sapiens) (UniProt Q05397); assay: small-molecule microarray binders of FAK, primary screen, biochemical, 635/667 nm fluorescence, BSA, DTT (AID 1130); conditions: PTK2 binding, 635 nm fluorescence, higher = more signal;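 note: composite of spot emission at 667 nm and signal to noise over triplicate slides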
[12] = test system: Fibrinogen (Alexa647-labelled); assay: fibrinogen binders on compound microarrays, profiling panel, artefact control for SMM control-protein annotation, biochemical, small-molecule microarray, 635/667 nm fluorescence (AID 1131); conditions: fibrinogen-A647 binding fluorescence, higher = more signal;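 note: z-score merges 667 nm fluorescence with per-spot signal-to-noise over triplicate slides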
[13] = target: Follistatin (Homo sapiens) (UniProt P19883); assay: follistatin binders on small-molecule microarrays, primary screen, biochemical, small-molecule microarray, 635/667 nm fluorescence (AID 1132); conditions: FST binding, 635 nm fluorescence, higher = more signal
[14] = target: Fibroblast growth factor 2 (Homo sapiens) (UniProt P09038); assay: FGF2 binders on small-molecule microarrays, primary screen, biochemical, small-molecule microarray, 635/667 nm fluorescence (AID 1133); conditions: small-molecule microarray binding, FGF2, fluorescence 635/667; higher = more signal
[15] = mitochondrial membrane potential change in A549 cells, profiling panel, cell-based, JC-1 fluorescence, basal, 24 h, 100 nL (AID 1138); conditions: higher = more signal;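 note: A549 lung adenocarcinoma cells under basal conditions with no added stimulus; test concentration not given here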
Lefty1 = Lefty1 binders on small-molecule microarrays, primary screen, biochemical, small-molecule microarray, 635/667 nm fluorescence (AID 1139); conditions: small-molecule microarray binding, fluorescence 635/667; higher = more signal
[16] = test system: wheat germ agglutinin (Triticum aestivum), Alexa647-labelled; assay: wheat germ agglutinin binders on compound microarrays, profiling panel, artefact control for SMM control-protein annotation, biochemical, small-molecule microarray, 635/667 nm fluorescence (AID 1140); conditions: WGA-A647 binding, 635 nm fluorescence, higher = more signal;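 note: score merges 667 nm feature emission with signal to noise over triplicate slides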
[17] = target: Luciferin 4-monooxygenase (Photinus pyralis) (UniProt P08659); assay: firefly luciferase enzyme inhibitors, primary screen, biochemical, luminescence, purified enzyme, 2006 set (AID 1141); conditions: SteadyGlo luminescence, 30 min, higher = more signal, called active from +8 up or from −8 down;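 note: cell-free assay with purified firefly luciferase at 100 ng per well in PBS; test concentration not given here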
Luciferin 4-monooxygenase (Photinus pyralis), sequence (P08659 whole entry, looked up): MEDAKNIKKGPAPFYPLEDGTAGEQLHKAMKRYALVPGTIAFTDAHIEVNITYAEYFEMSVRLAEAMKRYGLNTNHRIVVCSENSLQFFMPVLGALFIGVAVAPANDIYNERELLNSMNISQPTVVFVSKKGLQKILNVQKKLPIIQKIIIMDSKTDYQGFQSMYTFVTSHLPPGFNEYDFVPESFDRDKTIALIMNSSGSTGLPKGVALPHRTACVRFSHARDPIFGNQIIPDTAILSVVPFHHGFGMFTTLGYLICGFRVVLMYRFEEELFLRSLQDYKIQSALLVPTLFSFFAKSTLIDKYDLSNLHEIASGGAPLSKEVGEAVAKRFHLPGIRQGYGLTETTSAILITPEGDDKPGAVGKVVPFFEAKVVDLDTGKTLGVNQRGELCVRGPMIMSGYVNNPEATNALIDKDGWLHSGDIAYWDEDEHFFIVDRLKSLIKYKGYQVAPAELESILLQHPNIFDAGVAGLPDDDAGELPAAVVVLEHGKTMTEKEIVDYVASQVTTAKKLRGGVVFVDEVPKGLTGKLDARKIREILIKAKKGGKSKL

Follistatin (Homo sapiens), sequence (P19883 whole entry, looked up): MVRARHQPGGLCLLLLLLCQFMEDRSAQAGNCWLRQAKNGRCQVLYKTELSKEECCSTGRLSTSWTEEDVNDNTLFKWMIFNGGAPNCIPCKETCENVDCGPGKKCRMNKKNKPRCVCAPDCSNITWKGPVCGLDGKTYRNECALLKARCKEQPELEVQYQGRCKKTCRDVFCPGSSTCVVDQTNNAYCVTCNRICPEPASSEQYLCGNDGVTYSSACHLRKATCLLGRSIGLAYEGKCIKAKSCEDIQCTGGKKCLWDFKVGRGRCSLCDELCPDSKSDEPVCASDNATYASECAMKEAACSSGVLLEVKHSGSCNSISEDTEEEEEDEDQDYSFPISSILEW
Concanavalin-A (Canavalia ensiformis), sequence (P02866 whole entry, looked up): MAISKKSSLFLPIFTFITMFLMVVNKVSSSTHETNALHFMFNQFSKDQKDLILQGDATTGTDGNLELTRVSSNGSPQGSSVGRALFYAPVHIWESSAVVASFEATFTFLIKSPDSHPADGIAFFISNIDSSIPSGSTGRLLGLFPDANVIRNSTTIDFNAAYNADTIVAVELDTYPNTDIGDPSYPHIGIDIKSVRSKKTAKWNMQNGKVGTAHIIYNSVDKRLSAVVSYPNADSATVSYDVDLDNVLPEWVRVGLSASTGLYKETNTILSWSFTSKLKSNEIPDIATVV
Focal adhesion kinase 1 (Homo sapiens), sequence (Q05397 whole entry, looked up): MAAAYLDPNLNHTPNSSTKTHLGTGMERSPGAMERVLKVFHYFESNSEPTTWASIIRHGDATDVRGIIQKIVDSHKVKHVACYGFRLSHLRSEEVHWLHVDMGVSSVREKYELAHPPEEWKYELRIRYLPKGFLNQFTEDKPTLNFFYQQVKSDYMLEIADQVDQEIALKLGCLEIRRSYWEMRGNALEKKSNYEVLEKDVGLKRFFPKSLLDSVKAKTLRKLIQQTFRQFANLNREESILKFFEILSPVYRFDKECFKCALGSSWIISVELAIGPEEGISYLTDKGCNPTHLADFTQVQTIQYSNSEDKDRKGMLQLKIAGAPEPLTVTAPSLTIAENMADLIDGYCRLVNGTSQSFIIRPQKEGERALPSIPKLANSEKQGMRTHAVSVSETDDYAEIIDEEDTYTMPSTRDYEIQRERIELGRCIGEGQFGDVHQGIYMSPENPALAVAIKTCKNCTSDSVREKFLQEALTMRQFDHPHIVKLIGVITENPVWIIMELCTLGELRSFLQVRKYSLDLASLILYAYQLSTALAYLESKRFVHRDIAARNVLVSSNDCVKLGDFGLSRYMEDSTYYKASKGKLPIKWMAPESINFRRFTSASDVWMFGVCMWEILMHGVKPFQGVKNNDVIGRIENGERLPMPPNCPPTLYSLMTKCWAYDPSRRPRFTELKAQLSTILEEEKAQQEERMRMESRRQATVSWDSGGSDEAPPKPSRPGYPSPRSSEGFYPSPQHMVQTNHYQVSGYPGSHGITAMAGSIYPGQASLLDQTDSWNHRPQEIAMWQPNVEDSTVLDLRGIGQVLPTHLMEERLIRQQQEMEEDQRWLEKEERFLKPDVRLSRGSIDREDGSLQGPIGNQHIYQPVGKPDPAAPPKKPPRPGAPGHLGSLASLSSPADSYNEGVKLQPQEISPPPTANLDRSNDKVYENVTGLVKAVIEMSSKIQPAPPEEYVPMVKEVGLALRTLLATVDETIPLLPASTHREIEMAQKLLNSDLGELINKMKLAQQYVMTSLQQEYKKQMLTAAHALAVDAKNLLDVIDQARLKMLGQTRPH
Albumin (Bos taurus), sequence (P02769 whole entry, looked up): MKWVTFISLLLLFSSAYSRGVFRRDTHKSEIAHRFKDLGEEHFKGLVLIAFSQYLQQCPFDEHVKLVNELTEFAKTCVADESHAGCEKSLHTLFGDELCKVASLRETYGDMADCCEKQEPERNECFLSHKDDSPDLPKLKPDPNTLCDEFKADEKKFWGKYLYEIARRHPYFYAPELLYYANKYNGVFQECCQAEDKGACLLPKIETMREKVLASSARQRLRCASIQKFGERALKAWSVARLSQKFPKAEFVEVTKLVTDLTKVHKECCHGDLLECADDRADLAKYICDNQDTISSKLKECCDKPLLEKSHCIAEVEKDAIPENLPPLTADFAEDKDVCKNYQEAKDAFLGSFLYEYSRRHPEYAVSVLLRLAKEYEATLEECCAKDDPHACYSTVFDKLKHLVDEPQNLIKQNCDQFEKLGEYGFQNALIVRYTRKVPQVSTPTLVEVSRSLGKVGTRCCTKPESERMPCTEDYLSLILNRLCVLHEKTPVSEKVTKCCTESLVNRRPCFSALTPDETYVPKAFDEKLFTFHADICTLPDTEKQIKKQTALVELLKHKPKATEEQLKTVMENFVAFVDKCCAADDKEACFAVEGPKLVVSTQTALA
Fibroblast growth factor 2 (Homo sapiens), sequence (P09038 whole entry, looked up): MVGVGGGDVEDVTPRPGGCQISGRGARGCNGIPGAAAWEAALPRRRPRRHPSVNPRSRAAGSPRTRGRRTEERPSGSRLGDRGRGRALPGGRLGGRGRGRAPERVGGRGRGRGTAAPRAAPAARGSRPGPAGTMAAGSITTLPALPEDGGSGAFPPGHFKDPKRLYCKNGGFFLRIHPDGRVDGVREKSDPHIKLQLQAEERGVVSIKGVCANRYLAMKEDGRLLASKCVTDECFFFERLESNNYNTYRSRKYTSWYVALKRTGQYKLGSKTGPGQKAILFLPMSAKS

SMILES	composite z-score (Albumin (Bos taurus))	composite Z-score [1]	composite z-score [2]	composite z-score [3]	composite z-score [4]	composite z-score [5]	composite z-score [6]	composite z-score (Sam68 (KHDRBS1))	composite z-score [7]	composite z-score [8]	composite z-score [9]	composite z-score [10]	composite z-score [11]	composite z-score [12]	composite z-score [13]	composite z-score [14]	z-score [15]	composite z-score (Lefty1)	composite z-score [16]	z-score [17]
CC(=O)OC[C@H]1O[C@H](CC=NOCC[C@@H]2C=C[C@H](OC(C)=O)[C@@H](COC(C)=O)O2)C=C[C@@H]1OC(C)=O	-0.076	-0.69 (inactive)	0.127	-0.165	-0.146	-0.489	-0.099	1.29	0.973	0.304	1.77	0.642	-0.216	-0.305	0.447	1.02	-0.6	1.29	-0.111	0.966 (inactive)
CCOC(=O)[C@H](Cc1ccccc1)NC(=O)CCC1CC(OC(=O)NCc2ccc3c(c2)OCO3)CC2(CCCC(COC(=O)NCCCN3CCCC3=O)O2)O1 (stereo not given in full)	0.613	0.581 (inactive)	-0.0204	-0.179	0.454	1.27	0.334	1.32	0.329	1.1	0.556	0.959	0.28	0.87	0.72	0.537	0.232	0.428	0.305	1.12 (inactive)
CC(C)CON=C1C[C@@H](O)[C@@H](O)[C@@H]2[C@@H]3C(=O)N([C@@H](C)c4ccccc4)C(=O)[C@@H]3CC[C@@H]12	0.538	-0.293 (inactive)	-0.145	-0.153	-0.139	-0.039	-0.0296	0.132	0.417	0.0928	0.0924	0.124	-0.164	0.501	-0.319	0.114	-0.655	-0.162	0.252	0.999 (inactive)
CCCNC(=O)OC[C@H]1O[C@H](CCON=C[C@@H](C)[C@H](OCc2ccccc2)C(C)C)C=C[C@@H]1Oc1ccc(OC)cc1	-0.655	-0.288 (inactive)	-0.0308	-0.149	-0.473	0.775	-0.394	-1.04	0.379	-0.501	3.25	-0.603	-0.072	-0.101	-0.134	-0.0238	1.63	0.401	-0.199	-1.46 (inactive)
COC(=O)CC=C1c2ccccc2[C@H](OC)[C@H]1C	-0.8	0.272 (inactive)	0.0026	-0.0614	-0.36	-0.316	-0.441	-0.742	0.523	-0.334	-0.706	-0.352	-0.102	-0.479	-0.0211	0.621	-0.612	0.338	-0.488	0.469 (inactive)
COc1ccc(O[C@H]2C=C[C@@H](c3ccccc3)O[C@@H]2COC(=O)CCC(C)=NOC[C@@H](O)COCc2ccco2)cc1	0.214	-0.22 (inactive)	-0.919	-0.271	-0.888	-1.8	-0.875	-0.875	-3.04	-2.57	0.614	-0.99	-0.814	-3.44	-2.77	-2.63	-0.424	-1.58	-0.674	-0.49 (inactive)
CCOC(=O)[C@H](Cc1ccccc1)NC(=O)CCC1CC(OC(=O)NCc2cccc3ccccc23)CC2(CCCC(COC(=O)NCC3CCCCC3)O2)O1 (stereo not given in full)	-0.112	0.878 (inactive)	0.0713	-0.123	0.0394	0.745	0.395	1.18	0.54	0.702	1.05	1.06	0.289	0.923	0.421	0.754	0.624	0.826	-0.264	0.632 (inactive)
COC(=O)[C@H](C)NC(=O)CC=C[C@@H](C)[C@@H]1C=C[C@H](O)[C@@H](CO)O1	-0.453	-0.0756 (inactive)	-0.0932	-0.237	-0.114	-0.346	-0.0681	0.457	1.33	-0.174	0.0816	0.228	-0.118	-0.0588	1.14	1	-0.142	1.39	-0.28	0.374 (inactive)
CCOC(=O)CCN1C(=O)[C@H]2[C@H]3[C@H](O)[C@H](O)CC(=NNC(=O)OCC)[C@H]3CC[C@H]2C1=O	-0.898	-0.17 (inactive)	0.0927	-0.145	0.505	0.294	-0.0069	0.398	1.27	-2.61	0.307	-0.113	0.276	-1.05	0.799	0.406	-0.918	1.01	-0.656	0.303 (inactive)
COC(=O)[C@H](C)NC(=O)CCC1CC(OC(=O)NCc2cccc3ccccc23)CC2(CCCC(COC(=O)NCc3cccc(C(F)(F)F)c3)O2)O1 (stereo not given in full)	0.845	0.15 (inactive)	0.106	-0.0846	0.15	1.78	0.0331	1.31	0.293	1.12	1.12	0.818	0.0625	0.83	0.928	0.657	1.43	0.526	0.48	-0.552 (inactive)
CC(C)(C)N1C(=O)[C@H]2[C@@H]3C(=CC[C@H]2C1=O)C(=O)[C@H]1O[C@H]1[C@H]3O	0.0159	0.321 (inactive)	-0.0976	-0.154	-0.444	-0.511	-0.058	-0.657	1.04	-0.721	0.23	-0.137	-0.339	-1.06	0.1	-0.17	-0.732	-0.0815	0.844	-2.65 (inactive)
